Measurements: PubChem BioAssay AID651658 (Broad Institute, 2012)
Screen size: about 340,000 compounds; about 5,100 (1.5%) were called active. The sample as a whole holds a higher share of actives than the screen did. A number with no mark means an inactive call.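 How the source made its calls: active means mean Tm shift, scaled 0 neutral to 100 positive control, at about 1.3% or above, every replicate too (limit read from the data); inconclusive means no clear call, values can overlap the other calls; inactive means the rest.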

What follows are compounds tested against Fibroblast growth factor 22 (Homo sapiens) (UniProt Q9HCT0) (assay: binders of human FGF22 protein, primary screen, FGF22 synaptogenesis inhibitor project, biophysical, thermal shift, single point (AID 651658)). Conditions: recombinant FGF22 thermal shift, SYPRO orange fluorescence; at 9.99 µM; active compounds read high; percent of sucrose octasulfate shift, DMSO zero.
Chain of Fibroblast growth factor 22 (Homo sapiens) (Q9HCT0 whole entry, looked up): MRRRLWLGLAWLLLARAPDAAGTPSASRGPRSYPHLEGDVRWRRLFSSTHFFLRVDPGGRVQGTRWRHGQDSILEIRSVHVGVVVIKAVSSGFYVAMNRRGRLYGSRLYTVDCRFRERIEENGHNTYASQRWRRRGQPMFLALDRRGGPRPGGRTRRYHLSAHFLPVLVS

SMILES | activity (Tm shift, normalised)
O=C(N/N=C/c1c[nH]c2ccccc12)c1cc2ccccc2o1 | 2.21% (active)
N#C[C@@H]1[C@H](c2ccc(C#CC3CCCCC3)cc2)[C@@H](CO)N1S(=O)(=O)c1ccccc1 | 0.098%
Cc1cc(OCCCCOc2ccc(C#N)cc2)ccc1[N+](=O)[O-] | 0.385%
CCCNC(=O)Nc1ccc2c(c1)C(=O)N(C)[C@H]1CC[C@H](CC(=O)NCC3CCCCC3)O[C@@H]1CO2 | -0.32%
Cc1cc(C)n(-c2nnc(N3CCN(c4ccccc4)CC3)nn2)n1 | 0.536%
C[C@H](CO)N1C[C@H](C)[C@H](CN(C)C(=O)Nc2ccc(F)cc2)OCCCC[C@H](C)Oc2ccc(NC(=O)CCC(F)(F)F)cc2C1=O | -0.451%
COc1ccc(NC(=O)CSc2nnc(Cc3ccccc3)c(=O)n2N)cc1 | -0.143%
O=C(CC(=O)c1cccnc1)c1ccccc1 | -0.031%
COc1cccc(CNC(=O)C[C@H]2CC[C@@H](NC(=O)C3CCC3)[C@@H](CO)O2)c1 | -0.144%
CCNS(=O)(=O)c1ccc(CCC(=O)N2CCN(c3ccc(OC)cc3)CC2)cc1 | 0.369%
Cc1cc(C)n(-c2ccc3nncn3n2)n1 | 43.4% (active)
C[C@@H]1CN([C@H](C)CO)C(=O)Cc2cc(NC(=O)Nc3cccc4ccccc34)ccc2O[C@H]1CN(C)C(=O)Nc1ccc2c(c1)OCO2 | -0.447%
N#C/C(=C/c1ccc(N2CCCCC2)o1)C(=O)NCCc1c[nH]c2ccccc12 | -0.174%
Cc1ccc(-c2c[n+](CC(=O)Nc3ccccc3)c3n2CCC3)cc1 | -0.075%
CC(C)(C)S(=O)N1Cc2cc(C(=O)O)nc(-c3cccc(-c4cc5ccccc5o4)c3)c2[C@@H]1CCO (some centres not stated) | 0.231%
C/C=C/c1ccc2c(c1)O[C@H](CN(C)C(=O)Cc1ccccn1)[C@H](C)CN([C@H](C)CO)S2(=O)=O | -0.272%
COc1ccc(OCCCn2cccc2/C=C2/C(=N)N3OC(C)=CC3=NC2=O)cc1 | 43.6% (active)
COc1ccccc1CNC(=O)C[C@H]1C[C@@H]2c3cc(NC(=O)c4ccc5c(c4)OCO5)ccc3O[C@@H]2[C@H](CO)O1 | 0.258%
O=C1/C(=C/c2ccc3c(c2)OCO3)CCC/C1=C\c1ccc2c(c1)OCO2 | 26.1% (active)

SMILES | activity (Tm shift, normalised)
O=C(C[C@@H]1CC[C@@H]2[C@H](COC[C@H](O)CN2S(=O)(=O)c2ccccc2F)O1)NCc1ccccc1F | -0.237%
C[C@]12CCC(=O)C=C1C=CC1C2CC[C@@]2(C)C1CC[C@@]21CCC(=O)O1 (some centres not stated) | 43.7% (active)
COc1ccc(S(=O)(=O)N(C)C[C@@H]2OCCCC[C@H](C)Oc3ccc(NC(=O)NC(C)C)cc3C(=O)N([C@@H](C)CO)C[C@@H]2C)cc1 | -0.199%
C[C@@H]1CN([C@H](C)CO)C(=O)Cc2cc(NS(=O)(=O)c3cccs3)ccc2O[C@@H]1CN(C)C(=O)Nc1ccc(F)cc1 | 0.051%
C[C@@H]1CCCCO[C@H](CN(C)C(=O)Nc2ccc(C(F)(F)F)cc2)[C@@H](C)CN([C@@H](C)CO)C(=O)c2cc(NC(=O)Nc3cccc4ccccc34)ccc2O1 | -0.177%
CO[C@@H]1CN(C)C(=O)c2cc(NC(=O)Nc3cccc(F)c3)ccc2OC[C@H](C)N(C)C[C@@H]1C | -0.31%
Cc1cc(C)cc(N2C(=O)CSC2c2cccc([N+](=O)[O-])c2)c1 (configuration not stated) | -0.058%
CCc1nnc(NS(=O)(=O)c2ccc(NC(=O)c3cccc(OC(F)(F)C(F)F)c3)cc2)s1 | 1.64% (active)
CCNC(=O)Nc1ccc2c(c1)C(=O)N(C)[C@@H]1CC[C@H](CC(=O)NC3CCCCC3)O[C@H]1CO2 | -0.109%
C/C=C/c1cccc(-c2nc(C(=O)NCCN3CCCCC3)cc3c2[C@@H](CCO)N([S@](=O)C(C)(C)C)C3)c1 | 0.178%
CCOc1ccc2sc(NS(=O)(=O)c3ccc(N)cc3)nc2c1 | 0.571%
Cc1cccc(CN2CCN(C3CN(Cc4cn(Cc5cc(C)cc(C)c5)nn4)S(=O)(=O)C3)CC2)c1 (configuration not stated) | -0.326%
C[C@H]1CCCCO[C@H](CN(C)CC2CC2)[C@@H](C)CN([C@@H](C)CO)C(=O)c2cc(NC(=O)CCC(F)(F)F)ccc2O1 | 0.058%
C[C@H](CO)N1C[C@H](C)[C@@H](CN(C)CC2CCCCC2)Oc2ccc(NC(=O)Cn3cnnn3)cc2CC1=O | -0.448%
COc1cccc(S(=O)(=O)N2CCC3(CC2)CN[C@H](CO)c2c3c3ccc(OC)cc3n2C)c1 | 0.197%
CO[C@@H]1CN(C)C(=O)c2ccc(NC(=O)Nc3ccccc3)cc2OC[C@@H](C)N(C(=O)CN(C)C)C[C@H]1C | -0.352%
O=C(/C=C/c1c(F)cccc1Cl)Nc1nn[nH]n1 | 43.2% (active)
COC(=O)c1ccc(CN2CCN(CCCc3ccccc3)C(CCO)C2)cc1 (configuration not stated) | 43.7% (active)
